NCOA1 inh: inhibits human SRC1 coactivator; AID 588354; HEK293 GAL4-SRC1 luciferase reporter, luminescence; inhibition, % at 3.6 µM; 0.12% of 360,000 active; Q15788;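 active = inhibition above the campaign mean plus 3 SD, with each screening campaign given its own cutoff, cut at about 60% in these data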
NCOA2 inhibitor: human SRC2 (NCOA2) inhibition; Q15596; HEK293 GAL4-SRC2 luciferase reporter, luminescence; inhibition, % at 9 µM; 0.17% of 370,000 active; AID 651957;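 active = inhibition above the mean inhibition of all tested compounds plus 3 SD, set per campaign, cut at about 52% in these data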
NCOA3 inh: human NCOA3 inhibition; inhibition, % at 3.6 µM; HEK293 GAL4-SRC3 luciferase reporter, luminescence; 0.17% of 360,000 active;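 active = inhibition above a per-campaign cutoff, the mean of all compounds plus 3 SD, cut at about 60% in these data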;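 note: higher means less SRC3-driven luciferase light from the GAL4 reporter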
NR2F2 inh: inhibitors of human COUP-TFII (NR2F2); HEK293T NGFI-A luciferase reporter, luminescence; 0.7% of 370,000 active; P24468; inhibition, % at 8.6 µM;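 active = inhibition above a per-plate cutoff, mean inhibition of test wells between control levels plus 3 SD, cut at about 38% in these data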;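 note: cells cotransfected with COUP-TFII expression vector driving the NGFI-A reporter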
GalR3 antagonist: human GalR3 antagonism. O60755. HEK293 GalR3-CNG cAMP membrane potential fluorescence; galR3 body fused to GalR1 C-terminus. inhibition, % at 3 µM. 0.44% of 360,000 active. AID 651719;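 active = inhibition above the screen-wide average plus 3 SD, cut at about 13% in these data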;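 note: forskolin and galanin both at EC90 stimulate the cells; cAMP rise reported by CNG channel membrane potential dye signal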
NR5A2 inv ag: inverse agonists of human LRH-1 (NR5A2). O00482. HEK293T StAR-luciferase reporter, LRH-1 transfected, 24 h. inhibition, % at 3.6 µM. AID 602396. 0.13% of 360,000 active;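 active = inhibition above the mean inhibition of all tested compounds plus 3 SD, cut at about 73% in these data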
Gal4-VP16 ctr: VP16 inhibition counter-screen for COUP-TFII; AID 687007; 25% of 2,500 active; shares compounds with NR2F2 inh; HEK293 Gal4-VP16 luciferase reporter, luminescence; inhibition, % at 8.5 µM; in the data active = inhibition above about 13%
COUP-TFII conf: COUP-TFII (NR2F2) inhibition, confirmation assay | shares compounds with NR2F2 inh | HEK293 NGFI-A luciferase reporter, luminescence | inhibition, % at 8.5 µM | 45% of 2,500 active;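 active = mean inhibition over three repeats above a set limit taken from the earlier primary screen, cut at about 38% in these data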
Of the large screens only hits and unclear results are named; the others gave an inactive call (follow-up assays come after a bar, where shown). Rows were chosen to be rich in hits. Some 1.1% of all compounds tested hit in one or more screens of this group.

S=C(NCc1ccc(Cl)cc1)Nc1ccncc1	NR2F2 inh 58 | Gal4-VP16 ctr 17 | COUP-TFII conf 44
CCCCn1c2c(c(=N)c3c1CCC3)CCC2	NR2F2 inh 47.3 | Gal4-VP16 ctr inactive | COUP-TFII conf 39.2
COC(=O)c1ccc(C(=O)N2CCCC(Nc3ccc(C(C)C)cc3)C2)cc1 (stereo not drawn)	none
O=C(Nc1ccc(Oc2ccccc2)cc1)c1cnc2n(c1=O)CCS2	NR2F2 inh 43.3 | Gal4-VP16 ctr inactive | COUP-TFII conf 38.0
COc1ccc(CNC(=O)C2=CC(c3ccc(OC)c(OC)c3)=NS(=O)(=O)N2C)cc1	none (no result: GalR3 antagonist)
O=C(Cc1ccc(Cl)cc1Cl)Nc1ccncc1	NR2F2 inh 50 | Gal4-VP16 ctr inactive | COUP-TFII conf inactive
COc1ccc(CCNC(=O)c2[nH]c(C)c(C(C)=O)c2C)cc1	none
Cc1ccc(-c2noc(CSc3nnc(-c4ccncc4)n3-c3ccc(C)cc3)n2)cc1	none
Cc1cc(N2CCC[C@@H]2C)nc2ccccc12	none (no result: NCOA1 inh, NCOA2 inhibitor, NCOA3 inh, GalR3 antagonist, NR5A2 inv ag)
COc1ccc(OC)c2[nH]c(=O)c(CCNC(C)=O)cc12	none
COc1cc2c(cc1OC)C(c1ccc(-c3ccc(Cl)c(Cl)c3)o1)=NCC2	NR2F2 inh 50.7 | Gal4-VP16 ctr inactive | COUP-TFII conf 45.5
Cc1c(C(=O)N2CCN(Cc3ccc4c(c3)OCO4)CC2)sc2ncnc(N3CCN(c4ccccc4F)CC3)c12	NR2F2 inh 46 | Gal4-VP16 ctr inactive | COUP-TFII conf 57
CCCCN1CN2Cc3cc(F)ccc3C2CS1(=O)=O (stereo not drawn)	none (no result: NCOA1 inh, NCOA3 inh, GalR3 antagonist, NR5A2 inv ag)
O=C(O)c1ccccc1C(=O)Nc1ccc(Oc2ccc3ccccc3c2)cc1	NR2F2 inh 65.8 | Gal4-VP16 ctr inactive | COUP-TFII conf inactive
Cc1nc2ncnn2c(N2CCN(c3cccc(C(F)(F)F)c3)CC2)c1C	NR2F2 inh 44 | Gal4-VP16 ctr inactive | COUP-TFII conf inactive
Cc1ccc(NC(=O)C2CCCN(c3nnc(-n4cccc4)s3)C2)c(C)c1 (stereo not drawn)	none (no result: NCOA1 inh, NCOA3 inh, GalR3 antagonist, NR5A2 inv ag)
CCOc1ccc(S(=O)(=O)NCc2ccncc2)cc1NC(=O)c1ccccc1	NR2F2 inh 59 | Gal4-VP16 ctr inactive | COUP-TFII conf 54
CCN1CCS/C1=C\C=C\C1=[N+](CC)CCS1	NR2F2 inh 68.1, GalR3 antagonist 15.4 | Gal4-VP16 ctr inactive | COUP-TFII conf 63.6
FC(F)(F)c1cnc(NNC(=S)Nc2ccc(Cl)cc2)c(Cl)c1	none
CC1(C)CC(N2CCCC2)=CC(=[N+]2CCCC2)C1	NR2F2 inh 47 | Gal4-VP16 ctr inactive | COUP-TFII conf inactive
O=C(NCCc1c[nH]c2ccccc12)C(=O)NCC(c1cccnc1)N1CCN(c2ccccc2)CC1 (stereo not drawn)	NR2F2 inh 67 (no result: GalR3 antagonist) | Gal4-VP16 ctr inactive | COUP-TFII conf inactive
O=C(c1ccccc1F)N1CCN(S(=O)(=O)c2ccc3c(c2)OCCO3)CC1	NR2F2 inh 42 | Gal4-VP16 ctr inactive | COUP-TFII conf inactive
CN(CCCS(=O)(=O)[O-])c1ccc(/C=C/c2ccc3ccccc3[n+]2C)cc1	none
O=C(NC(=S)NCc1ccccc1)c1ccccc1F	none
O=C(NCCCN1CCOCC1)c1cc(-c2ccc(Cl)c(Cl)c2)on1	none
c1ccc(-c2cccc(CNc3nc(-c4ccccn4)nnc3-c3ccccc3)c2)cc1	NR2F2 inh 50.9 (no result: NCOA1 inh, NCOA2 inhibitor, NCOA3 inh, GalR3 antagonist, NR5A2 inv ag) | Gal4-VP16 ctr inactive | COUP-TFII conf inactive
COc1cc2c(cc1OC)C(c1ccc(-c3ccc(Cl)cc3Cl)o1)=NCC2	NR2F2 inh 62.1 | Gal4-VP16 ctr inactive | COUP-TFII conf 42.1
COc1ccc(CCNC(=O)c2ccc(CS(=O)(=O)c3ccc(Cl)cc3)o2)cc1OC	NR2F2 inh 48.6 | Gal4-VP16 ctr inactive | COUP-TFII conf inactive
O=C(C[n+]1ccc(C(=O)NCc2ccccc2)cc1)c1ccc(F)cc1	none (no result: NCOA1 inh, NCOA3 inh)
COC(=O)[C@]12C[C@H](CC(=O)N3CCN(C(=O)C4CC4)CC3)C(=O)N(Cc3ccc4c(c3)OCO4)C1=C[C@H](C(C)C)O[C@@H]2C1CC1	none (no result: NCOA1 inh, NCOA3 inh, GalR3 antagonist, NR5A2 inv ag)
COc1ccc(-c2csc(NC(=O)COc3ccc(N(C)S(=O)(=O)c4ccc(C)cc4)cc3)n2)cc1	NR2F2 inh 40 | Gal4-VP16 ctr inactive | COUP-TFII conf inactive
CC1(C)Oc2ccc(C(=O)NC3CCCC3)cc2NC1=O	none (no result: NCOA1 inh, NCOA3 inh, GalR3 antagonist, NR5A2 inv ag)
CC(=O)N/C(=C\c1ccc2c(c1)OCO2)C(=O)NC(C(=O)O)c1ccccc1 (stereo not drawn)	none
Cc1ccc(NS(=O)(=O)c2cccc(C(=O)NC3CCN(Cc4ccccc4)CC3)c2)cc1	NR2F2 inh 40 | Gal4-VP16 ctr inactive | COUP-TFII conf inactive
COC(=O)c1cccc(NS(C)(=O)=O)c1C	none
COc1ccc2c(c1)sc1nc(-c3ccccc3)cn12	NCOA2 inhibitor 61, NR2F2 inh 47 | Gal4-VP16 ctr 47 | COUP-TFII conf 40
CC(C)(C)c1ccc(Oc2ccc(NC(=O)C3CC=CCC3C(=O)O)cc2)cc1 (stereo not drawn)	NCOA2 inhibitor 78, NR2F2 inh 91 | Gal4-VP16 ctr 15 | COUP-TFII conf inactive
COc1ccc(Cc2noc(CN3CCN(c4ccc(Cl)cn4)CC3)n2)cc1OC	NR2F2 inh 41.3 | Gal4-VP16 ctr inactive | COUP-TFII conf inactive
CC(Oc1ccc(Br)cc1Cl)C(=O)Nc1ccncc1 (stereo not drawn)	NR2F2 inh 44.7 | Gal4-VP16 ctr inactive | COUP-TFII conf inactive
COc1cccc(NC(=O)Nc2nc(-c3ccc(OC)c(OC)c3)cs2)c1	NCOA1 inh 71.1, NCOA2 inhibitor 75.2, NCOA3 inh 71.8, NR2F2 inh 73.1 | Gal4-VP16 ctr 72.2 | COUP-TFII conf 100.4
COc1ccc(-c2csc(NC(=O)C3CCN(C(=O)c4ccc(F)cc4)CC3)n2)cc1OC	NR2F2 inh 55.1 | Gal4-VP16 ctr inactive | COUP-TFII conf inactive
O=C(CNc1cccc(S(=O)(=O)N2CCCCC2)c1)Nc1ccc(C(F)(F)F)cc1	NR2F2 inh 38 | Gal4-VP16 ctr inactive | COUP-TFII conf inactive
CN(C)c1ccc(C(=O)OCc2ccccc2)cc1	none
COc1ccc(C)cc1NS(=O)(=O)c1ccc(NC(=O)CN(c2cc([N+](=O)[O-])ccc2C)S(C)(=O)=O)cc1	none
Cc1ccc(S(=O)(=O)N(C)c2ccc(OCC(=O)Nc3nc4ccccc4s3)cc2)cc1	NR2F2 inh 38.5 | Gal4-VP16 ctr inactive | COUP-TFII conf inactive
